Hits are enriched below; roughly 2.4% of the tested compounds scored in any of these assays.
Cruzain noTriton = inhibitors of Trypanosoma cruzi cruzain without detergent | Potency, µM, inactives show max response, negative = inhibition, actives largely listed as inhibitors | AID 1476 | hit rate 2.3% among 200,000 | purified cruzain, Z-FR-AMC fluorescence, no detergent;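 further: plate controls were enzyme without inhibitor for no effect and buffer without enzyme for full effect; nearly all actives have a fitted effect of over 40% in size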
Target sequence (P25779 123-467 limits assumed): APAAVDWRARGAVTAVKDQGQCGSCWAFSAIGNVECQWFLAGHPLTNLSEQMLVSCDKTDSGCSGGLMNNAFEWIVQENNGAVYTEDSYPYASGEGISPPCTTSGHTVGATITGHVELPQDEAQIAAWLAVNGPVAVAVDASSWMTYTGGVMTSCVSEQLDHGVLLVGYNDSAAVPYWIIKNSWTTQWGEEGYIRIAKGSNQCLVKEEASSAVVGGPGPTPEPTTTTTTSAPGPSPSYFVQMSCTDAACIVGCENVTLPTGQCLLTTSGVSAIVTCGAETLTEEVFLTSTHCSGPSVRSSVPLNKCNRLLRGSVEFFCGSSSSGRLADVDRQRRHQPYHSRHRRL
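Detergent-free condition (0.00005% Triton X-100) in acetate buffer pH 5.5 with DTT. 1.5 nM enzyme and compound were pre-mixed 15 min, then 2 uM Z-FR-AMC substrate added; reaction progress from fluorescence change between first and third reads (60 s).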
Cruzain inh Det = inhibitors of Trypanosoma cruzi cruzain with detergent. P25779. purified cruzain, Z-FR-AMC fluorescence, 0.01% Triton. Potency, µM, inactives show max response, negative = inhibition, most hits filed as inhibitors. hit rate 0.43% among 200,000. AID 1478;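 further: plate controls were neutral wells for no effect and buffer without enzyme for full effect; nearly all actives have a fitted effect of over 40% in size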
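Steps: dispense cruzain (1.5 nM final) in acetate buffer pH 5.5 with DTT and 0.01% Triton X-100; pin-transfer compounds; incubate 15 min RT; add Z-FR-AMC (2 uM final); read fluorescence every 30 s, using the 60 s intensity change.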
Active calls of the source: *; ? = inconclusive. The call rests on the fitted dose curve; in most records, active means well fitted curve in the direction sought with a large enough effect; inconclusive means small, poorly fitted or top-dose-only effect, or another doubt; inactive means no such curve, though single readings can be large; an effect the other way counts as inactive or inconclusive. Potency means the concentration at half of the fitted maximal effect.

SMILES	Cruzain noTriton	Cruzain inh Det
Cc1ccc2oc(-c3cc(NC(=O)c4oc5ccccc5c4C)ccc3Cl)nc2c1	3.2µM*	-1%
CCCC(=O)Nc1nc(C)c(-c2csc(Nc3ccc(Cl)cc3)n2)s1	13µM*	-3%
COc1ccccc1CNC(=O)c1ccc(-c2nc(CS(=O)c3ccc(C)cc3)c(C)o2)cc1 (stereo unspecified)	5%	0%
Cc1ccc(CNC(=O)C2CCN(S(=O)(=O)c3cc(-c4noc(C)n4)ccc3C)CC2)cc1	2%	1%
COc1cccc(C(=O)Nc2c(C(=O)NC(C)(C)C)oc3ccccc23)c1	-5%	-3%
Cc1ccc(S(=O)(=O)c2c(Nc3cc(C)ccc3C)sc(C(=O)c3ccc4c(c3)OCO4)c2N)cc1	-27%	9%
O=C(/C=C/c1ccco1)NC(=S)Nc1cccc(-c2nc3ccccc3o2)c1	10µM*	-8%
Cc1nn(-c2ccccc2)c2c1C(c1ccc([N+](=O)[O-])cc1)N1C(=N2)C(=O)Nc2ccccc21 (stereo unspecified)	-9%	-10%
COc1ccc(OC)c(CNC(=O)c2ccc3c(c2)c(C)c(C)n3C)c1	?	-2%
COc1ccc(NC(=O)c2oc3ccccc3c2NC(=O)Cc2cccs2)c(OC)c1	8%	-2%
O=S(=O)(Nc1nc2ccccc2nc1N1CCN(c2ccccc2)CC1)c1ccc(F)cc1	32µM*	-3%
COc1ccc(CC(=O)Nc2cccc(-c3csc(C)n3)c2)cc1	-16%	-7%
COc1cccc(CNC(=O)C2CCN(C(=O)N3CCOc4ccc(Cl)cc43)CC2)c1OC	?	-6%
Oc1ccc(Br)cc1-c1cc(-c2ccc(Cl)cc2)n[nH]1	32µM*	8%
O=C(CSC(=S)N1CCCCC1)Nc1nc(-c2ccccc2)c(-c2ccccc2)o1	?	1%
O=C(NCC(c1ccco1)S(=O)(=O)c1ccc(Cl)cc1)c1ccccc1F (stereo unspecified)	-11%	-1%
CCCC(=O)Nc1ncnc2c1ncn2C1OC2COP(=O)(O)OC2C1OC(=O)CCC (stereo unspecified)	-7%	-2%
O=C(O)C(Cc1ccccc1)Cc1ccccc1	3%	-1%
Oc1ccc2ccccc2c1/C=C\c1ccc2c(Br)cc(Br)c(O)c2n1	3.2µM*	1%
Cc1ccc(S(=O)(=O)N/N=C/c2ccc(OCC(=O)Nc3ccccc3Cl)cc2)cc1	25µM*	0%
CCOC(=O)c1ccc(N2C(=O)c3n[nH]c(-c4ccco4)c3C2c2ccccc2OC)cc1 (stereo unspecified)	?	-9%
COc1cccc(NC(=S)NCCC(c2ccccc2)c2ccccc2)c1	-9%	-3%
O=C(Nc1nc2ccc(F)cc2s1)c1cccc(S(=O)(=O)N2CCc3ccccc32)c1	7.9µM*	-1%
CCc1cc(=O)oc2c(CN3CCCC3)c(O)c(Cl)cc12	?	28µM*
O=C(COc1cc(O)c2c(=O)cc(-c3ccccc3)oc2c1)c1ccccc1	?	-2%
SMILES	Cruzain noTriton	Cruzain inh Det
O=C(CNC(=O)c1ccccc1F)OCC(=O)N1CCCc2ccccc21	10µM*	10µM*
O=[N+]([O-])c1ccc(CSCc2ccc(Cl)cc2)cc1	-4%	2%
CC(/C=C1\SC(=S)N(NC(=O)c2ccc(C)cc2)C1=O)=C\c1ccccc1	32µM*	-6%
COc1cc(NC(=O)c2cccs2)c(C(=O)OCC(=O)NC(=O)NC(C)(C)C)cc1OC	?	-14%
COc1cc(NC(=O)Cn2nc3c(cc2=O)CC(C)CC3)cc(OC)c1OC (stereo unspecified)	-7%	-2%
Cc1ccc(NC(=O)Cn2nnc(-c3nc(-c4ccc(Cl)cc4)no3)c2N)cc1C	-15%	-9%
Fc1cccc(Cl)c1CNCCSc1nnnn1-c1ccccc1	13µM*	3%
CCOc1ccc(NC(=O)Cn2nc(Cc3cccnc3)c3ccccc3c2=O)cc1	-8%	-1%
N#Cc1nc(-c2cccc3ccccc23)oc1N1CCCCC1	?	-3%
Cc1ccc(CNC(=O)c2cccc(-n3cnc4cccnc43)c2)cc1	4%	-3%
COc1cccc(-n2c(SCC(=O)Nc3c(C)cc(C)cc3C)nc3c([nH]c4ccccc43)c2=O)c1	-24%	-1%
O=C(COC(=O)/C=C/c1cccc(C(F)(F)F)c1)Nc1cccc2ccccc12	?	3%
O=C(CNC(=O)c1ccc(Cl)cc1)OCc1nc2ccccc2s1	16µM*	14µM*
COc1ccc(C(CC(=O)Nc2cccc(C)c2C)N2Cc3ccccc3C2=O)cc1 (stereo unspecified)	-11%	-6%
CSc1nc(C)c(C(=O)Nc2ccccc2)c(C)c1C#N	-2%	0%
COc1ccc(OC)c(Nc2nc(-c3cccs3)cs2)c1	?	-3%
Cc1cc(C)c2cc(CN(CCN3CCCC3)C(=O)Nc3ccc(F)cc3)c(=O)[nH]c2c1	?	-2%
O=C(Cc1ccc(Cl)cc1)Nc1ccc(N2CCCC2)cc1	6.3µM*	3%
COC(=O)C1=C(C)OC(N)=C(C#N)C1c1ccc(OC)c(OC)c1OC (stereo unspecified)	-1%	-2%
COc1ccc(Nc2nnc(-c3ccc(C)c(S(=O)(=O)N4CCOCC4)c3)c3ccccc23)cc1	-10%	0%
Cc1cccc(N2CC(C(=O)Nc3nnc(SCC(=O)Nc4nccs4)s3)CC2=O)c1 (stereo unspecified)	6.3µM*	-3%
Cc1ccc(NC(=O)COC(=O)Cn2nc(C)c([N+](=O)[O-])c2C)c([N+](=O)[O-])c1	6%	-2%
COc1cc(CN(C(=O)c2oc3ccccc3c2C)C2CCS(=O)(=O)C2)cc(OC)c1OC (stereo unspecified)	13%	-2%
CCOc1ccccc1/C=C(\C#N)C(N)=O	-2%	3%
O=C(CSc1nc(=O)n(Cc2ccccn2)c2c1CCC2)Nc1ccccc1	-6%	-1%
SMILES	Cruzain noTriton	Cruzain inh Det
CCc1ccccc1N1CC(c2nc3ccccc3n2CCOc2ccc(Cl)c(C)c2)CC1=O (stereo unspecified)	-14%	-8%
O=C(COC(=O)CNC(=O)c1cccc([N+](=O)[O-])c1)Nc1ccccc1OC(F)F	20µM*	16µM*
Cc1cccc(OCC(=O)Nc2ccc(N3CCCC3)cc2)c1C	3.2µM*	?
CCOC(=O)c1[nH]c(C)c(CCC(=O)Nc2ccc(C(C)=O)cc2)c1C	-8%	2%
Cc1cc(C)c2oc(-c3ccc(C)c(NC(=O)/C=C/c4ccco4)c3)nc2c1	3%	-6%
CCOc1ccccc1NC(=O)C1CCN(S(=O)(=O)c2ccc3[nH]c4c(c3c2)CCCCC4)CC1	13µM*	-2%
COc1ccccc1NC(=O)c1nc[nH]c1C(=O)Nc1ccccc1OC	10µM*	5%
O=C(CSc1oc(-c2ccc(F)cc2)nc1S(=O)(=O)c1ccc(Cl)cc1)c1ccccc1	32µM*	-5%
COc1ccc2c(Sc3ccc(C)cc3)c(C(=O)NCCc3ccccc3)[nH]c2c1	16µM*	-3%
CC1C(NC(=O)/C(=N/OC(C)(C)C(=O)O)c2csc(N)n2)C(=O)N1S(=O)(=O)O (stereo unspecified)	-5%	3%
CC(/C=N/NC(=O)c1cc(-c2cccnc2)nc2c1c(C)nn2-c1ccccc1)=C\c1ccccc1	13µM*	-4%
C=CCn1c(=N)c(C(=O)NCCCOC)cc2c(=O)n3cccc(C)c3nc21	?	32µM*
COC(=O)c1c(NC(=O)CCCOc2ccc(C(C)(C)C)cc2)sc2c1C(C(=O)OC)CC2 (stereo unspecified)	?	-15%
Cc1ccc(CNC(=O)C(C)n2nc(C)c3sc4ccccc4c3c2=O)cc1 (stereo unspecified)	4µM*	-5%
COc1cc(OC)c2c(-c3cccc(-c4ccc(O)cc4)c3)cc(=O)oc2c1	?	0%
Cc1sc2nc(COC(=O)c3ccc(N4CCCC(C)C4)c([N+](=O)[O-])c3)[nH]c(=O)c2c1C (stereo unspecified)	7.9µM*	-5%
Nc1cc(C(=O)O)c(O)c(S(=O)(=O)O)c1	0%	1%
COc1ccc(CCNc2nc(SCc3ccccc3Cl)nc3ccccc23)cc1OC	3%	0%

Source: PubChem BioAssay
